Laboratory results published in PubChem BioAssay AID540333 (Southern Research Specialized Biocontainment Screening …, 2011).
About 320 (3.2%) of roughly 10,000 compounds were called active. Rule as the data show it: active = CPE inhibition mostly above about 9.1% (no sharp cut-off); inactive = mostly below about 7.2%. The list comes from a sample in which actives are over-represented; it also holds similar structures and randomly drawn compounds.

Assay: antivirals protecting cells from dengue CPE – CPE readout, HTS (AID 540333)
Settings: Dengue virus CPE inhibition in host cells, at 20 µM; stronger effect = higher value
In the case of `CN(C)c1ccc(N=Nc2ccccc2C(=O)OCC(=O)N2CCCCCC2)cc1`, the CPE inhibition is reported as 1.56% (inactive). In the case of `Cc1nn(C)c(C(=O)NCc2ccc(Cl)cc2)c1Cl`, the CPE inhibition is reported as 0.24% (inactive). For `COc1ccc(OCC(=O)N2c3ccccc3CCc3ccccc32)cc1`, the CPE inhibition was “inactive”. For `CS(=O)(=O)N1CCN(c2ccc([N+](=O)[O-])c(NCc3ccc(Cl)cc3)c2)CC1`, the CPE inhibition was 1.16% (inactive). For `O=C(NC(=S)Nc1ccccn1)c1ccco1`, the CPE inhibition was 1.33% (inactive). In the case of `O=C(O)CCCCCN1C(=O)/C(=C\c2ccncc2)SC1=S`, the CPE inhibition is reported as 14.8% (active). For `O=C(CSc1nnc(CNC(=O)C23CC4CC(CC(C4)C2)C3)n1-c1ccc(F)cc1)Nc1ccc(F)cc1`, the CPE inhibition was 3.73% (inactive). In the case of `Cc1ccc(S(=O)(=O)Nc2cccc3c2CCCC3)cc1`, the CPE inhibition is reported as 0.255% (inactive). For `C[C@]12C(=O)N(c3ccc(F)cc3)C(=O)N1[C@H]1c3ccccc3OC[C@@H]1[C@H]2c1ccccc1`, the CPE inhibition was 1.73% (inactive). With `CC(=O)N1N=C(c2ccc(Br)cc2)CC1c1cn(C)c2ccccc12` (stereo unspecified) the CPE inhibition was 16% (active). In the case of `Cc1ccc(C(C(=O)NC2CCCCC2)N(Cc2ccccc2)C(=O)Cc2c[nH]c3ccccc23)o1` (stereo unspecified), the CPE inhibition is reported as 24.2% (active). In the case of `O=C1CC(c2ccc(Cl)cc2)SC(N(c2ccccc2)c2ccccc2)=N1` (stereo unspecified), the CPE inhibition is reported as 23.9% (active). With `CCCN1C(=O)/C(=N\OCC(=O)Nc2ccc(C(C)C)cc2)c2ccccc21` the CPE inhibition was 8.8% (inactive). For `Cc1cccc(/C=N/Nc2cc(N3CCOCC3)nc(N3CCOCC3)n2)c1`, the CPE inhibition was “inactive”. For `O=C(COC(=O)CNS(=O)(=O)c1cccc(Br)c1)Nc1ccccc1Sc1ccccc1`, the CPE inhibition was “inactive”. In the case of `CC(C)(C)NC(=O)c1ccc2c(c1)C1C3CCC(C3)C1C(c1ccccc1)N2` (stereo unspecified), the CPE inhibition is reported as 15.9% (active). In the case of `Cc1ccc(C)c(NC(=S)N(C)CCc2ccccn2)c1`, the CPE inhibition is reported as “inactive”. For `O=c1[nH]cnc2c1c(-c1ccccc1)cn2-c1ccc(Br)cc1`, the CPE inhibition was 11.8% (active). For `O=C(OC(C(=O)Nc1ccc(Cl)c(C(F)(F)F)c1)c1ccccc1)C1=COCCO1` (stereo unspecified), the CPE inhibition was 16.4% (active). In the case of `Cc1sc(NC(=O)c2ccccc2)c(C(c2ccc(Cl)cc2)N2CCN(CCO)CC2)c1C` (stereo unspecified), the CPE inhibition is reported as “inactive”. In the case of `Cc1ccc([N+](=O)[O-])cc1S(=O)(=O)N(C(=O)c1ccncc1)c1ccc2oc3c(c2c1)CCCC3`, the CPE inhibition is reported as 21.1% (active). With `Cc1ccc2[nH]c(=O)c(CN(Cc3cccs3)C(=S)NCc3ccco3)cc2c1` the CPE inhibition was 5.92% (inactive). In the case of `O=C(CSCc1ccccc1)Nc1ccc(F)c(F)c1`, the CPE inhibition is reported as “inactive”. In the case of `CN(C)S(=O)(=O)c1ccc(NCC2COc3ccccc3O2)c([N+](=O)[O-])c1` (stereo unspecified), the CPE inhibition is reported as 0.57% (inactive). For `C#CCN(C(=O)Nc1ccccc1)c1ccccc1`, the CPE inhibition was “inactive”. With `Clc1ccc(CNCc2cccs2)c(Cl)c1` the CPE inhibition was 0.01% (inactive). With `COc1ccc(C(=O)OC(C)C(=O)Nc2cc(C(F)(F)F)ccc2Cl)c(OC)c1OC` (stereo unspecified) the CPE inhibition was 2.02% (inactive). In the case of `O=S1(=O)CCC(NC(=S)N2CCCCC2)C1` (stereo unspecified), the CPE inhibition is reported as “inactive”. For `CC(C)CC(COCc1ccc(Cl)cc1)N1CCN(C(=O)c2ccc(C(F)(F)F)cc2)CCC1=O` (stereo unspecified), the CPE inhibition was 12.7% (active). In the case of `COC(=O)C1=C(NC(=O)COc2ccc3ccccc3c2)CCS1`, the CPE inhibition is reported as 1.12% (inactive). With `COC(=O)Cc1ccc(NC(=S)NCc2ccc(Cl)cc2)cc1` the CPE inhibition was “inactive”. In the case of `O=C(N=Nc1c(O)n(Cc2ccccc2)c2ccccc12)c1ccc(O)cc1`, the CPE inhibition is reported as 16.3% (active). In the case of `O=c1c2ccccc2sc2ccc(Cl)cc12`, the CPE inhibition is reported as 0.48% (inactive). With `Cc1ccc(NC(=S)N2CCN(C)CC2)c(C)c1` the CPE inhibition was 0.8% (inactive). In the case of `Cc1ccc(N=Cc2cc3c(cc2O)OC(N)=C(C#N)C3c2ccccc2)cc1` (stereo unspecified), the CPE inhibition is reported as 23.4% (active). For `O=C(Nc1cc(Cl)cc(Cl)c1)C(c1ccccc1)N1CCCCC1` (stereo unspecified), the CPE inhibition was 3.29% (inactive). In the case of `CC(=O)c1cc(-c2ccccc2)n(CC(=O)Nc2cccc(C)c2C)c1C`, the CPE inhibition is reported as 0.49% (inactive). For `COc1ccc(C)cc1NC(=O)C(OC(=O)c1cc(C)oc1C)c1ccccc1` (stereo unspecified), the CPE inhibition was 1.23% (inactive). With `COC(=O)CN1C(c2ccc(OC)cc2)=Nc2ccc(Cl)cc2C1c1ccccc1` (stereo unspecified) the CPE inhibition was 7.85% (inactive). With `CCOc1cc(/C=C2\C(=O)N(CCc3ccc(OC)c(OC)c3)C(C)=C2C(=O)OC)ccc1O` the CPE inhibition was 2.62% (inactive). With `CC(C)(C)OC(=O)C[C@H]1C/C=C\C[C@@H](CC(=O)N(CCO)Cc2ccccc2)C(=O)N[C@@H](c2ccccc2)COC1=O` the CPE inhibition was “inactive”. For `COc1cc(/C=C(\C#N)C(=O)NC2CCCCC2C)ccc1OS(=O)(=O)c1ccc(C)cc1` (stereo unspecified), the CPE inhibition was “inactive”. With `Cc1cccc(CN2CCc3c(OCC(=O)NCc4ccco4)cccc3C2=O)c1` the CPE inhibition was “inactive”. In the case of `Cc1nn(-c2ccccc2)c(Cl)c1/C=C(\C#N)C(=O)NC(C)C`, the CPE inhibition is reported as 20% (active). For `Cc1ccc(CNC(=O)c2cc(-c3ccccc3)nn2CC2CC(c3cccnc3)=NO2)cc1` (stereo unspecified), the CPE inhibition was “inactive”. With `CCn1cc(Cl)c(C(=O)N2N=C(c3ccc4ccccc4c3)CC2c2ccccc2O)n1` (stereo unspecified) the CPE inhibition was 10% (active). In the case of `Cc1ccsc1-c1n[nH]c(=S)n1CC(C)C`, the CPE inhibition is reported as “inactive”. For `Cc1cccc(-n2c(SCC(=O)Nc3ncc(Cl)cc3Cl)nc3ccccc32)c1`, the CPE inhibition was 13.7% (active). With `O=C(Nc1ccc(Cl)c(C(F)(F)F)c1)C(=O)N1CCCCC1` the CPE inhibition was 1.26% (inactive). With `Cc1cc(C)n(C(=O)c2ccc([N+](=O)[O-])cc2[N+](=O)[O-])n1` the CPE inhibition was 0.325% (inactive). With `CC(C)NC(=S)NC(=O)c1ccc(-c2ccccc2)cc1` the CPE inhibition was 0.805% (inactive). In the case of `COc1cccc(-c2ncc3ccccc3c2CO)c1`, the CPE inhibition is reported as “inactive”. With `Cc1onc(-c2c(F)cccc2Cl)c1C(=O)NC(=S)NCc1cccnc1` the CPE inhibition was “inactive”. In the case of `O=C1c2ccccc2C(=O)N1CN(C(=O)COc1ccc(Cl)cc1Cl)c1cccc(F)c1`, the CPE inhibition is reported as 3.16% (inactive). In the case of `CCOc1cccc(C2NC(=S)NC(C)=C2C(=O)Nc2ccccc2)c1` (stereo unspecified), the CPE inhibition is reported as 0.13% (inactive). With `COc1cccc(CN(C(=O)Cc2c[nH]c3ccccc23)C(C(=O)NC2CCCCC2)c2ccc(C)o2)c1` (stereo unspecified) the CPE inhibition was 3.12% (inactive). With `CC(C)CC(=O)NC(Nc1ccc([N+](=O)[O-])cc1)C(Cl)(Cl)Cl` (stereo unspecified) the CPE inhibition was 6.29% (inactive). In the case of `Cc1ccc(Cl)cc1NC(=O)c1ccc(NC(=O)CCC(=O)O)cc1`, the CPE inhibition is reported as 0.84% (inactive). For `COc1ccc(C2C3CCCCC3(O)CCN2C(=O)c2cccs2)cc1` (stereo unspecified), the CPE inhibition was 2.42% (inactive). For `Cc1cc(C)cc(N(C(=O)Cn2nnc(-c3ccccc3)n2)C(C(=O)NC2CCCCC2)c2ccccn2)c1` (stereo unspecified), the CPE inhibition was 2.08% (inactive). In the case of `O=C(N/N=C/c1ccccn1)C12CC3CC(CC(C3)C1)C2`, the CPE inhibition is reported as “inactive”. With `C[C@@H](NC(=O)c1ncn(Cc2ccccc2)c1C(=O)N[C@H](C)c1ccccc1)c1ccccc1` the CPE inhibition was 13.8% (active). In the case of `COc1ccc(N(C(=O)C2COc3ccccc3O2)C(C(=O)NC2CCCCC2)c2ccccc2)cc1OC` (stereo unspecified), the CPE inhibition is reported as 4.27% (inactive). In the case of `Cc1ccc(NC(=O)c2ccc(NCCN)c([N+](=O)[O-])c2)cc1Cl`, the CPE inhibition is reported as 0.22% (inactive). For `O=C1C=C(c2ccc(Cl)c(C(F)(F)F)c2)C[C@@H](c2ccc3c(c2)OCO3)C1`, the CPE inhibition was 7.58% (inactive). In the case of `Cc1csc(NC(=O)[C@@H](NC(=O)c2ccccc2)C(C)C)n1`, the CPE inhibition is reported as 0.86% (inactive). In the case of `COc1cccc(NCc2ccc([N+](=O)[O-])s2)c1`, the CPE inhibition is reported as “inactive”. With `NC(=O)CSc1nc2c(c(=O)n1-c1ccccc1)C1(CCCCC1)Cc1ccccc1-2` the CPE inhibition was 13.4% (active). With `O=S(=O)(c1ccccc1)N1CCN(C(=S)Nc2ccc(F)cc2)CC1` the CPE inhibition was 1.81% (inactive). In the case of `S=C(NCCCNC(=S)Nc1ccccc1)Nc1ccccc1`, the CPE inhibition is reported as “inactive”. For `O=C(NCc1nnc(SCc2ccccc2)n1-c1ccc(F)cc1)C12CC3CC(CC(C3)C1)C2`, the CPE inhibition was 15.9% (active). With `Cc1cccc(C(O)(C(=O)NNc2ccc3ccccc3n2)c2cccc(C)c2)c1` the CPE inhibition was “inactive”. With `S=C(NCc1ccncc1)Nc1ccc(Cl)cc1` the CPE inhibition was 0.775% (inactive). In the case of `NNC(=O)c1ccc(COc2cccc3ccccc23)cc1`, the CPE inhibition is reported as 0.845% (inactive). For `Cc1cccc(/C(N)=N/OC(=O)c2ccc3c(c2)OCO3)c1`, the CPE inhibition was 0.195% (inactive). In the case of `Cn1c2ccccc2c(=O)c2c(=O)n(C3CCCCC3)c(-c3ccco3)nc21`, the CPE inhibition is reported as 10.4% (inactive). For `Cc1ccc(/C=C/C(=O)NCCCN2CCN(CCCNC(=O)/C=C/c3ccc(C)o3)CC2)o1`, the CPE inhibition was 0.03% (inactive). For `O=C(COC(=O)c1cc(-c2ccccc2Cl)nc2ccccc12)Nc1ncc(C(F)(F)F)cc1Cl`, the CPE inhibition was “inactive”. With `COc1cccc(C(Nc2ccccn2)c2c(NC(=O)c3ccco3)sc(C)c2C)c1` (stereo unspecified) the CPE inhibition was 31% (active). With `CCCN(CC(=O)Nc1ccc(F)c(F)c1F)CC(=O)Nc1c(Cl)cccc1Cl` the CPE inhibition was 1.15% (inactive). In the case of `O=C(CSc1nc2ccccc2c(=O)n1-c1ccc(F)cc1F)c1c[nH]c2ccccc12`, the CPE inhibition is reported as 2.1% (inactive). With `CCOc1cc(/C=C/c2cc(C(=O)O)c3ccccc3n2)ccc1O` the CPE inhibition was 0.055% (inactive). In the case of `CCCCOC(=O)c1ccc(NC(c2ccc(C)cc2)P(=O)(OC)OC)cc1` (stereo unspecified), the CPE inhibition is reported as 41.4% (active). For `CC(C)CNC(=O)c1ccccc1NC(=O)/C=C/c1cccc([N+](=O)[O-])c1`, the CPE inhibition was “inactive”. In the case of `COC(=O)c1c(NC(=O)CN2CCC3(O)CCCCC3C2c2ccc(F)cc2)sc(C)c1C` (stereo unspecified), the CPE inhibition is reported as 27.5% (active). For `CC(C)c1ccc(NC(=S)NCCc2c[nH]c3ccccc23)cc1`, the CPE inhibition was “inactive”. In the case of `Cn1cccc1CC(=O)N/N=C/C=C/c1ccccc1`, the CPE inhibition is reported as 0.02% (inactive). With `O=C1c2ccccc2S(=O)(=O)c2cc(C(=O)N3CCN(c4ncccn4)CC3)ccc21` the CPE inhibition was 0.735% (inactive). In the case of `Cc1nn(-c2ccccc2)c(N2CCCC2)c1/C=N/NC(=O)c1ccccc1O`, the CPE inhibition is reported as “inactive”. In the case of `CCN1C(=O)[C@H]2[C@@H](c3ccc(C)cc3)N3C(=O)N(c4ccccc4)C(=O)[C@@]3(CC)[C@H]2C1=O`, the CPE inhibition is reported as “inactive”. With `Cc1cccc(-n2c(C)cc(/C=C3/C(=N)N4C(c5ccccc5)=CSC4=NC3=O)c2C)c1` the CPE inhibition was 5.77% (inactive).
